# Test results reported in the supplement of paper PMC6555819.
# Legend:
# Experiment in all cases: PBM binding z-score (relative to random genomic background probes); higher = stronger binding; sequences stand for … in GC…GCGATTGACAGCGTAGAATGAAGG
# [1] = test system: FXR:RXRa (NR concentration 270 nM, RXRa partner concentration 90 nM)
# How it was run: (§1)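 Ligand-free nuclear receptor dimers were bound for 1 h to custom Agilent 4×180K protein-binding microarrays. Detection used antibodies against each partner (one per run). Binding z-scores rest on regression-normalized fluorescence, with random background probes as the reference.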
# [2] = test system: LXRa:RXRa (NR concentration 270 nM, RXRa partner concentration 90 nM)
# How it was run: as §1
# [3] = test system: LXRa homodimer (NR concentration 270 nM)
# How it was run: as §1
# [4] = test system: LXRb:RXRa (NR concentration 270 nM, RXRa partner concentration 90 nM)
# How it was run: as §1
# [5] = test system: LXRb homodimer (NR concentration 270 nM)
# How it was run: as §1
# [6] = test system: PPARa:RXRa (NR concentration 270 nM, RXRa partner concentration 90 nM)
# How it was run: as §1
# [7] = test system: PPARg:RXRa (NR concentration 180 nM, RXRa partner concentration 90 nM)
# How it was run: as §1
# [8] = test system: PPARg:RXRa 270nM:90nM, anti-RXR (NR concentration 270 nM, RXRa partner concentration 90 nM)
# How it was run: as §1
# [9] = test system: PPARg:RXRa 30nM:10nM, anti-RXR (NR concentration 30 nM, RXRa partner concentration 10 nM)
# How it was run: as §1
# [10] = test system: PPARg:RXRa 90nM:30nM, anti-RXR (NR concentration 90 nM, RXRa partner concentration 30 nM)
# How it was run: as §1
# [11] = test system: PPARg:RXRa DBDmut IVT, anti-RXR (DBD mutation: RXRa K156A/R161A, NR concentration 270 nM, RXRa partner concentration 90 nM)
# How it was run: as §1
# [12] = test system: PPARg:RXRa IVT, anti-PPARg (NR concentration 270 nM, RXRa partner concentration 90 nM)
# How it was run: as §1
# [13] = test system: PPARg DBDmut:RXRa IVT, anti-PPARg (DBD mutation: PPARg1 K132A/R137A, NR concentration 270 nM, RXRa partner concentration 90 nM)
# How it was run: as §1
# [14] = test system: PPARg DBDmut IVT, anti-PPARg (DBD mutation: PPARg1 K132A/R137A, NR concentration 270 nM)
# How it was run: as §1
# [15] = test system: PPARg homodimer (NR concentration 180 nM)
# How it was run: as §1
# [16] = test system: PXR:RXRa (NR concentration 270 nM, RXRa partner concentration 90 nM)
# How it was run: as §1
# [17] = test system: PXR homodimer (NR concentration 270 nM)
# How it was run: as §1
# [18] = test system: RARa:RXR (NR concentration 270 nM, RXRa partner concentration 90 nM)
# How it was run: as §1
# [19] = test system: RARa homodimer (NR concentration 270 nM)
# How it was run: as §1
# [20] = test system: RARb:RXRa (NR concentration 270 nM, RXRa partner concentration 90 nM)
# How it was run: as §1
Sequence,PBM binding z-score [1],PBM binding z-score [2],PBM binding z-score [3],PBM binding z-score [4],PBM binding z-score [5],PBM binding z-score [6],PBM binding z-score [7],PBM binding z-score [8],PBM binding z-score [9],PBM binding z-score [10],PBM binding z-score [11],PBM binding z-score [12],PBM binding z-score [13],PBM binding z-score [14],PBM binding z-score [15],PBM binding z-score [16],PBM binding z-score [17],PBM binding z-score [18],PBM binding z-score [19],PBM binding z-score [20]
ATCGAAAGCTCGAGGTGAGTATAGAGAAAGGGAA,-0.382,-0.596,-0.515,-0.793,-0.851,-0.028,0.163,-0.516,-0.268,-0.554,-0.98,0.455,0.71,0.162,-1.14,-0.37,-0.567,-0.162,-0.838,0.00915
CCTTGGAGGACAGAAGGTCAGAGCTGTCCGCTTT,1.46,1.83,0.306,1.23,-0.609,2.23,0.715,2.34,0.178,1.81,0.658,1.17,-1.14,-2.25,1.98,1.69,0.0669,2.36,0.737,3.29
GTACCAAGGTGAATAGGTCGGTGATGAGTAGGCG,0.606,0.247,-0.139,0.125,-0.619,1.64,1.24,1.29,0.291,0.711,1.48,2.82,-0.0174,0.489,0.98,0.296,0.0352,1.02,0.441,1.86
GCTGCCAGGTCAGGTTGGTCAGCTAACGGGTACG,1.58,0.973,-0.337,0.712,-0.51,1.64,0.272,0.752,-0.562,0.147,0.771,1.4,-0.447,-1.57,0.22,0.724,-0.291,1.25,-0.438,3.23
TCATATAGGTAAATGCTAGCTGAAAGTCCGATCT,0.654,0.665,-0.000947,0.713,-0.112,1.04,0.413,1.96,3.71,2.81,3.73,1.89,0.625,1.15,0.314,0.592,0.27,0.762,0.642,0.242
CAAACTAGGTCACGGAGGTCAAAGTCCGTGCGTA,7.4,6.23,6.45,5.9,1.36,6.83,10.4,8.3,7.09,8.25,8.69,9.3,5.33,6.03,5.85,6.63,10.4,7.02,2.61,5.34
GATACAGGGTCAGCTAGAGGCCAGAATATGGAAA,4.72,2.63,-0.176,2.61,-0.466,4.48,3.78,3.14,1.04,2.25,0.991,2.56,-0.253,-0.217,2.63,3.24,0.115,4.04,0.657,4.02
